According to ChEMBL document CHEMBL4513216, “Probing the Open Global Health Chemical Diversity Library for Multistage-Active Starting Points for Next-Generation Antimalarials” (ACS Infect Dis, 2020):
Out of some 68,000 compounds screened, about 2,700 (4%) showed an effect of 50% or more. The entries come from a sample that favours strong results as a whole.

Test system: Plasmodium berghei
Assay: Screen against P. berghei liver stage (PbLuc), transformed with Luciferase, at 2uM
Format: functional, HepG2
Details: tested at 2 uM

Row | Compound | INHIBITION
1 | COCC(=O)N1CC(C(=O)NCC2CC2)C2(CCOCC2)C1 (stereo unspecified) | -13.16%
2 | Nc1nc(CCC(=O)N2C[C@H](c3ccccc3)[C@@H](N)C2)cs1 | -10.1%
3 | O=C(Cn1nc2c(cc1=O)CCCC2)NC(C(=O)O)c1ccccc1 (stereo unspecified) | 25.23%
4 | COc1ncc(NCc2cccc(C#N)c2)cc1C(N)=O | -7.69%
5 | N#Cc1ccc(C(=O)N2CC[C@H]3[C@H]2CCN3CC2CC2)cc1 | 5.14%
6 | NC(=O)CN(CC(=O)NCCc1c(F)cccc1F)C1CCCC1 | 14.21%
7 | Cc1ccc(C(=O)N(Cc2cccc(F)c2)C2CC2)c(=O)[nH]1 | 63.46%
8 | CCc1nc(C2CCCN(C(=O)CCn3ccccc3=O)C2)no1 (stereo unspecified) | 54.92%
9 | CCC(C(=O)NC(C)(C)C)n1cccc(OC)c1=O (stereo unspecified) | 56.16%
10 | CC(C)c1nc(C2CCCN(C(=O)CCn3ccccc3=O)C2)no1 (stereo unspecified) | 29.59%
11 | CN(Cc1nnc(C2CC2)n1C)C1CCN(CCc2cnn(C)c2)C1 (stereo unspecified) | 81.1%
12 | Cc1nc(C(C)Nc2nc3c(s2)c(C)nn3C)n[nH]1 (stereo unspecified) | 5.48%
13 | Cc1[nH]c2ccccc2c1-c1ccnc(N[C@H](CO)CC(C)C)n1 | -48.87%
14 | CC(=O)N1CCC(Cc2cncc(-c3c(C)n[nH]c3C)n2)C1 (stereo unspecified) | 23.22%
15 | O=C(c1ccc2c(c1)CCC2)N1CCCCC1C1OCCO1 (stereo unspecified) | -44.52%
16 | COC1COC2(CCN(c3ccc(C#N)cc3)CC2)C1 (stereo unspecified) | -13.61%
17 | Cc1cnn(CC2CCCN2C(=O)c2ccc3[nH]c(=O)[nH]c3c2)c1 (stereo unspecified) | -73.25%
18 | COc1ccnc(C(=O)N2CCCC(c3noc(C)n3)C2)c1 (stereo unspecified) | 11.71%
19 | Nc1ncc(-c2csc(NC(=O)C[C@H]3COCCN3)n2)cn1 | 62.99%
20 | Cc1nc(C(=O)NC2CCN(CCOc3ccc(Br)cc3)CC2)cs1 | 31.51%
21 | Cn1ccnc1C(=O)N1CCC2(CCN2c2ncccn2)C1 (stereo unspecified) | 6.07%
22 | CC(C)(C)n1cc(CNc2ccc(CNS(C)(=O)=O)cc2)cn1 | 38.49%

Row | Compound | INHIBITION
23 | CCN(CC)CCNC(=O)CCc1c(C)nn(-c2ccc(Cl)cc2)c1C | 36.85%
24 | O=C(C1CC1)N1CCCC1c1nnc2n1CCCCC2 (stereo unspecified) | 58.29%
25 | CC1CN(C(=O)Nc2cc(C(F)(F)F)c[nH]c2=O)CCO1 (stereo unspecified) | 28.39%
26 | CNC(=O)C1(C)CN(c2nnc(C)c3ccccc23)CCO1 (stereo unspecified) | 31.39%
27 | CCNC(=O)C1CCN(Cc2ccccc2OCC(F)(F)F)CC1 | 8.59%
28 | CC(NCc1ccncc1)c1cc2c(cc1Br)OCCO2 (stereo unspecified) | 42.7%
29 | N#Cc1c(-c2ccccc2)csc1N | 30.76%
30 | CN(C)c1cc(CNC(=O)CC2CCCCC2)ccn1 | 55.33%
31 | CCc1nc(C2CCCN(C(=O)c3ccc(OC)cc3)C2)no1 (stereo unspecified) | 48.43%
32 | Fc1ccc(F)c(CN2CCC(c3cc4ncccc4cn3)CC2)c1 | -20.28%
33 | O=C(NCc1nnc2ccccn12)N1CCOC(c2cccs2)C1 (stereo unspecified) | 50.46%
34 | CC(C)NC(=O)CCNC(=O)CCc1cc(Cl)cs1 | -31.42%
35 | CCOC(=O)CSc1ccc(-c2nc(C)no2)cn1 | 70.75%
36 | COCC1CN(c2ccc(C#N)c(Cl)c2)CCO1 (stereo unspecified) | 2.69%
37 | O=C(Cc1ccccc1F)N1CCN(C(=O)c2ccoc2)CC1 | -24.79%
38 | CSc1nc2ncc3c(=O)n(C)ccc3n2n1 | 19.49%
39 | CC(C)N(CCO)C(=O)C1CCC(=O)N(CCc2ccc(Cl)cc2)C1 (stereo unspecified) | 17.2%
40 | COCCN1C(=O)C[C@H]2[C@H]1CCN2Cc1ccccc1 | -34.48%
41 | N#CCc1cccc(C(=O)N2CCN(CC(O)c3ccccc3)CC2)c1 (stereo unspecified) | 29.42%
42 | O=C1CCCCCN1Cc1ncnn1Cc1c(F)cccc1Cl | 29.98%
43 | COc1ccccc1C(=O)N1CC(=O)N(Cc2ccco2)CC(O)C1 (stereo unspecified) | -8.2%
44 | CC(Sc1nnnn1C1CCOCC1)C(=O)NC1CCCCC1 (stereo unspecified) | -33.07%

Row | Compound | INHIBITION
45 | CN(Cc1cccnc1)CC1CN(C(=O)C2CC2)Cc2nccn2C1 (stereo unspecified) | 6.8%
46 | CC(C)CN1CCN(C(=O)CCn2cccn2)CC1 | 0.74%
47 | O=C(O)c1ccnc(SCC(=O)c2ccccc2)c1 | 25.23%
48 | O=C(O)C(c1ccc2c(c1)OCCO2)N1CCCCCC1 (stereo unspecified) | 19.56%
49 | CC(C)N1CCC2(CC1)CN(C)C(=O)C[C@H]2C(F)(F)F | -24.39%
50 | CNC(=O)COC1COC2(CCN(c3ccc(C#N)cc3)CC2)C1 (stereo unspecified) | 14.97%
51 | CC(C(=O)NCc1ccnc(N2CCCCCC2)c1)n1cccn1 (stereo unspecified) | 53.33%
52 | COc1cccc(CNC(=O)CN2CCCC(Cn3cncn3)C2)c1 (stereo unspecified) | -0.76%
53 | CC(C)C(=O)N1CCN(Cc2ccccn2)CC2(CC(=O)N(C)C2)C1 (stereo unspecified) | 31.5%
54 | CN(C)C(=O)N1CC(C(=O)NCC2CC2)C2(CCOCC2)C1 (stereo unspecified) | 55.92%
55 | CSCCC(=O)NCc1cc2n(n1)CCCN(C1CCCCC1)C2 | -12.95%
56 | COCCn1cnc(-c2cc(C(=O)NC(C)C)c3ccccn23)c1 | 1.48%
57 | CC(C)C(=O)N1CCCC12CCCN(C(=O)c1ccno1)C2 (stereo unspecified) | 8.34%
58 | Cc1ccc(C(=O)N(Cc2ccc(F)cc2)C2CC2)c(=O)[nH]1 | 27.33%
59 | Cc1cc(C)cc(NC(=O)c2cnc(N3CCN(C)CC3)nc2C)c1 | 19.84%
60 | Cn1nc(C2CCN(CC(=O)NC3CC3)CC2)n(-c2ccccc2)c1=O | 60.64%
61 | CCc1nccn1C1CCCN(C(=O)Cc2ccc(OC)c(F)c2)C1 (stereo unspecified) | 29.71%
62 | CC(C)(C)CC(=O)NCC(=O)Nc1ccn(Cc2ccccc2)n1 | 43.87%
63 | CS(=O)(=O)N1CCC(NCC2(N3CCOCC3)CCCCC2)CC1 | 7.67%
64 | CC1CN(C(=O)Nc2cc(C(F)(F)F)c[nH]c2=O)CC(C)(C)O1 (stereo unspecified) | 51.31%
65 | NC(=O)C(NC1CCN(CC2CCCCC2)CC1)c1ccc(F)cc1 (stereo unspecified) | 65.76%
66 | Cc1cc(C)n(CCN2CCC(N(C)Cc3noc(C4CC4)n3)C2)n1 (stereo unspecified) | 12.66%
